According to the supplement of paper PMC10338343:
± gives the standard deviation.

What follows are sequences tested on MILI (PIWIL2) piRISC loaded with piRNA #1 (26 nt) (assay: pre-steady-state target cleavage rate (min^-1); guide: piRNA #1 5'p-UGAGGUAGUAGGUUGUAUAGUAUCCA; MIWI and MILI are mouse PIWI proteins and EfPiwi is from a freshwater sponge; tags in brackets are library labels; higher = faster piRNA-guided slicing of the target). Conditions: auxiliary factor: 500 nM mouse GTSF1.
Experimental: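 Cleave-'n-Seq: a library of target RNAs (target site embedded in constant flanks, ACAGCATTCCGCGTTAGTGATATCCG... 5' flank; DNA-blocked outside the site) at 0.1 nM was incubated with 1 nM active mouse MILI or MIWI piRISC (synthetic 5'-monophosphorylated piRNA guide) with or without 500 nM mouse GTSF1 at 33 °C for 1 min to 16 h. Uncleaved targets were sequenced and normalised to non-target controls, and the pooled three trials were fitted to a burst-and-steady-state model to give the pre-steady-state cleavage rate (min^-1; k3 is constrained to at most 1e-4). Sequence is the target site only; target names encode pairing extent (gX:gY) and contiguous / 1-mismatch / 2-mismatch / bulge geometry. Fits with R² ≤ 0 are excluded.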
For GGAGUGGAUACAUUACAACCUACUACCUCA, the “pre-steady-state target cleavage rate” value was 0.152 ± 0.012. With GGAGACCUAUGAUAUGACCUACUACCUCA the “pre-steady-state target cleavage rate” value was 0.0053 ± 0.0031. With GGAGUGGAUACUAUACAACCUACUAGCCUCA the “pre-steady-state target cleavage rate” value was 0.115 ± 0.019. For GGAGACCAUACUAUACAACCCACUACCUCA, the “pre-steady-state target cleavage rate” value was 0.0223 ± 0.0041. For GGAGACCAUACUACACAACCUACUACCUCA, the “pre-steady-state target cleavage rate” value was 0.215 ± 0.018. With GGAGACCUAUGUAUAGCAACCUACUACCUCA the “pre-steady-state target cleavage rate” value was 0.0101 ± 0.003. For GGAGACCUUACUAAACAACCUACUAGCUCA, the “pre-steady-state target cleavage rate” value was 0.139 ± 0.018. For GGAGACGAUAGUAUACAACCAACUACCUCA, the “pre-steady-state target cleavage rate” value was 0.00662 ± 0.0036. GGAGAGCAUACUAAACAACCUACUACCUCA was tested, and the “pre-steady-state target cleavage rate” value was 0.158 ± 0.015. GGAGACCUAAGCUAUACAACCUACUACCUCA was tested, and the “pre-steady-state target cleavage rate” value was 0.141 ± 0.028. For GGAGACCUAUGAAUACAUGCUACUACCUCA, the “pre-steady-state target cleavage rate” value was 0.00268 ± 0.0026. GGAGACCAUACUAUACUACCUACUACCACA was tested, and the “pre-steady-state target cleavage rate” value was 0.217 ± 0.021. For GGAGACCUAUCUAUACAACCUACUUCCACA, the “pre-steady-state target cleavage rate” value was 0.0447 ± 0.011. With GGAGACCUAACUAUACAACCUACUAACUCA the “pre-steady-state target cleavage rate” value was 0.1 ± 0.03. For GGAGUGGAUACUAUACAACCUACUUGGUCA, the “pre-steady-state target cleavage rate” value was < 0.0001. With GGAGUGGAUUCUAUACAACCUACUUCCUCA the “pre-steady-state target cleavage rate” value was 0.00383 ± 0.0021. GGAGUGGAUACUAUACAUCCAACUACCUCA was tested, and the “pre-steady-state target cleavage rate” value was 0.00718 ± 0.0021. For GGAGACGAUCACUAUACAACCUACUACCUCA, the “pre-steady-state target cleavage rate” value was 0.131 ± 0.019. For GGAGACCUAUCUAUACAGCCUACUACCUCA, the “pre-steady-state target cleavage rate” value was 0.0315 ± 0.006. With GGAGACCUAUGUAUACAACCUUCUACCACA the “pre-steady-state target cleavage rate” value was 0.00445 ± 0.0026. With GGAGACGAUACUAAACAAGCUACUACCUCA the “pre-steady-state target cleavage rate” value was 0.268 ± 0.016. In the case of GGAGACCUAUCAAUACAACCUACUAGCUCA, the “pre-steady-state target cleavage rate” value is reported as 0.0299 ± 0.0076. For GGAGAGGAUUCUAUACAACCUACUAGCUCA, the “pre-steady-state target cleavage rate” value was 0.0566 ± 0.01. In the case of GGAGACCUUACUAUACGACCUACUACCUCA, the “pre-steady-state target cleavage rate” value is reported as 0.0683 ± 0.0088. GGAGACGAUACUAUACUACCUACUUCCUCA was tested, and the “pre-steady-state target cleavage rate” value was 0.101 ± 0.016. For GGAGACCUAUGUAUACUACCUACUACCUCA, the “pre-steady-state target cleavage rate” value was 0.0517 ± 0.008. With GGAGAGGAUACUAUUCAACCUACAACCUCA the “pre-steady-state target cleavage rate” value was 0.0909 ± 0.01. For GGAGACCUAACUUUACUACCUACUACCUCA, the “pre-steady-state target cleavage rate” value was 0.0581 ± 0.013. In the case of GGAGACGAUACAAUACAACCAACUACCUCA, the “pre-steady-state target cleavage rate” value is reported as 0.0105 ± 0.0027. For GGAGACCUAUGUUUACAACCUUCUACCUCA, the “pre-steady-state target cleavage rate” value was 0.00358 ± 0.0029. With GGAGACCUAUCUAUACAACGUACAACCUCA the “pre-steady-state target cleavage rate” value was 0.0149 ± 0.0048. With GGAGUGCAUACUAUACAUCCUACUACCUCA the “pre-steady-state target cleavage rate” value was 0.313 ± 0.015. With GGAGUGGACUACUAUACAACCUACUACCUCA the “pre-steady-state target cleavage rate” value was 0.156 ± 0.01. With GGAGAGGAUACUAUACAACCUACUACGUCA the “pre-steady-state target cleavage rate” value was 0.058 ± 0.0086. For GGAGACCUAUGAUAUGUACCUACUAACUCA, the “pre-steady-state target cleavage rate” value was < 0.0001. GGAGACCUAAGAUUACAACCUACUACCUCA was tested, and the “pre-steady-state target cleavage rate” value was 0.0144 ± 0.0043. GGAGUGGAUACUUAUACAACCUACUACCUCA was tested, and the “pre-steady-state target cleavage rate” value was 0.133 ± 0.0093. With GGAGUGGAUAGUAUACAACCUACUACCUGA the “pre-steady-state target cleavage rate” value was 0.0603 ± 0.014. GGAGACCUAUGAUAUCACCUACUACCUCA was tested, and the “pre-steady-state target cleavage rate” value was 0.00625 ± 0.0026. For GGAGACGAUAGUAUUCAACCUACUACCUCA, the “pre-steady-state target cleavage rate” value was 0.156 ± 0.012.
